# Results filed as inconclusive are left out. Unmarked numbers belong to inactive results. Calls of active or inactive are those of the source. Calls follow the shape of the dose curve; as a rule, active = well fitted inhibition curve with a large enough effect; inconclusive = small, poorly fitted or top-dose-only effect; inactive = no such curve, though single readings can be large or run the other way. Numbered stars: 1 amine (or outer) side, 2 acyl side, 3 side chain; on linkers, the order of the positions; unused ones are H or OH. Bridge positions count the residues as written; N and C are the ends. Square brackets hold non-standard residues; d marks the D form. Peptide text beside a SMILES is read from it. * marks the point of attachment. ξ: configuration not given here. ΔAla(Z-3-ureido) = NC(=O)N/C=C(\N)C(=O)O; ξDab(CH2SO3H) = NC(CCNCS(=O)(=O)O)C(=O)O; X2 = NC1=NC(O)CC(C(N[*:1])C(=O)[*:2])N1; Heptanoyl(6-Me) = CC(C)CCCCC(=O)*; ξβ3hOrn = NCCCC(N)CC(=O)*; Orn = NCCC[CH](N)C(=O)O; Dab = NCC[CH](N)C(=O)O; Dap = NC[CH](N)C(=O)O
# Experiment: S16 Schwann cell PMP22 intronic element firefly luciferase assay (AID 624032); also: nearly all actives have a fitted effect of over 30% in size
# Conditions: S16 rat Schwann cells, PMP22 element FLuc, 24 h; series mostly up to 57.5 µM; activity change, negative = inhibition: at the top concentration
# From the text: Charcot-Marie-Tooth-Association [CMTA]
# National Center for Advancing Translational Sciences [NCATS]
# Charcot-Marie-Tooth (CMT) disease was first characterized by Jean-Martin Charcot and Pierre Marie in France and, independently, by Howard Henry Tooth in England in 1886. CMT is one of the most common inherited neurological diseases, affecting approximately 1 in 2,500 Americans. […] The most prevalent type of CMT is known as CMT1A and caused by a duplication of the PMP22 gene which leads to over-expression of this protein. PMP22 is a glycosylated intrinsic membrane protein accounting for 2-5% of the myelin protein content, and its over-expression results in demyelination and subsequently axonal loss.
# A pair of cellular transcription-based assays was developed in the S16 rat Schwann cell lines (Hai, M., et al., 2002) stably transfected with orthogonal reporters - firefly luciferase (Fluc) and beta-lactamase (beta-Lac) - whose expression is driven by an intronic regulatory element of the PMP22 gene (Jones, E.A., et al., 2011) to recapitulate endogenous expression of PMP22. The current assay employs Fluc to report on PMP22 expression. A comprehensive library of approved drugs, the NCGC Pharmaceutical Collection (Huang, R., et al., 2011), was screened in the cross-validating platform of the orthogonal reporter assays to identify drug modulators inhibitory towards PMP22 expression.
# A set of counter-screens was devised to address non-specific activity of the library. An ATP-dependent CellTiter-Glo assay (developed by Promega Corp) was utilized to control cell viability. In addition, biochemical Fluc enzyme assay was performed to assess direct inhibition of the Fluc enzymatic activity.
# Hai, M., Muja, N., DeVries, G.H., Quarles, R.H. and Patel, P.I. Comparative analysis of Schwann cell lines as model systems for myelin gene transcription studies. J Neurosci Res, 2002. 69(4): pp 497-508
# Huang, R., Southall, N., Wang, Y., Yasgar A., Shinn P., Jadhav, A. , Nguyen, D.-T. and Austin, C.P., The NCGC pharmaceutical collection: a comprehensive resource of clinically approved drugs enabling repurposing and chemical genomics. Sci Transl Med, 2011. 3(80): p. 80ps16.
# S16 Schwann cell PMP22 intronic element firefly luciferase assay
# The FLuc-expressing S16 cells were seeded in white solid 1536-well plates at between 500-750 cells/4uL in DMEM medium containing 10% FBS, w/o phenol red. After overnight incubation at 37 degree Celsius/5% C02, 23 nL of compounds or DMSO were delivered to each well using a pin tool, followed by 24h-incubation at 37 degree Celsius/5% C02. Then 4 uL ONE-Glo luminescent substrate mix (Promega) was added to each well. Luminescence was measured on a ViewLux plate reader (Perkin Elmer). The % activity was determined by normalizing to the average readings of PTC124 (a positive control) - treated cells relative to DMSO-treated cells (0% Activity). The concentration-effect curves were then classified based on curve quality (r2), response magnitude and degree of measured activity.
# Potency is read from the fitted curve at half-maximal effect.
Structure (SMILES),"activity change, negative = inhibition",Potency
CC(C)C(NC(=O)C(CC(=O)O)NC(=O)C(CCCCN)NC(=O)C(N)CCCN=C(N)N)C(=O)NC(Cc1ccc(O)cc1)C(=O)O (stereo unspecified) (H-RKDVY-OH; configuration not given here),20.5%,–
NCCCC(N)CC(=O)NC1CNC(=O)C(C2CC(O)N=C(N)N2)NC(=O)/C(=C/NC(N)=O)NC(=O)C(CO)NC(=O)C(CO)NC1=O (stereo not drawn) (ξβ3hOrn-[Dap]SS[ΔAla(Z-3-ureido)][X2]; lactam 1-C; configuration not given here),-8.28%,–
CCC(Oc1ccccc1)C(=O)NC1C(=O)N2C1SC(C)(C)C2C(=O)O (stereo unspecified),16.1%,–
O=C(O)c1ccccc1-c1c2cc(Br)c(=O)c(Br)c-2oc2c(Br)c(O)c(Br)cc12,-23.9%,–
Cn1cc(O)nc1NC(=O)Nc1cccc(Cl)c1,112%,–
CNCC(=O)NC(CCCN=C(N)N)C(=O)NC(C(=O)NC(Cc1ccc(O)cc1)C(=O)NC(C(=O)NC(Cc1cnc[nH]1)C(=O)N1CCCC1C(=O)NC(C)C(=O)O)C(C)C)C(C)C (stereo unspecified),6.34%,–
CC(=O)OCC(=O)[C@@]1(O)CCC2C3CCC4=CC(=O)CC[C@]4(C)C3=CC[C@@]21C (stereo partly specified),21%,–
COc1ccc(-c2nc3ccc(C4=C(C)CC(=O)NN4)cc3[nH]2)cc1,13.6%,–
NC(=O)CCC1NC(=O)C(Cc2ccccc2)NC(=O)C(Cc2ccc(O)cc2)NC(=O)CCSSCC(C(=O)N2CCCC2C(=O)NC(CCCN=C(N)N)C(=O)NCC(N)=O)NC(=O)C(CC(N)=O)NC1=O (stereo unspecified),-1.26%,–
O=C1/C(=C\c2cccs2)CCC/C1=C/c1cccs1,173%,–
C=CC1=C(C(=O)O)N2C(=O)[C@@H](NC(=O)C(N=O)c3csc(N)n3)[C@H]2SC1 (stereo partly specified),-9.73%,–
CCC1NC(=O)C(NC(=O)c2ncccc2O)C(C)OC(=O)C(c2ccccc2)NC(=O)C2CC(=O)CCN2C(=O)C(Cc2ccccc2)N(C)C(=O)C2CCCN2C1=O (stereo unspecified),8.29%,–
CC(=O)OCC1=C(C(=O)O)N2C(=O)C(NC(=O)Cc3ccccc3)C2SC1 (stereo unspecified),7.41%,–
CCC(C)C1NC(=O)C(Cc2ccc(O)cc2)NC(=O)C(N)CSSCC(C(=O)N2CCCC2C(=O)NC(CC(C)C)C(=O)NCC(N)=O)NC(=O)C(CC(N)=O)NC(=O)C(CCC(N)=O)NC1=O (stereo unspecified),7.55%,–
CC1(C)C(/C=C/C=C/C=C/C=C2\N(CCCCS(=O)(=O)O)c3ccc4ccccc4c3C2(C)C)=[N+](CCCCS(=O)(=O)[O-])c2ccc3ccccc3c21,4.47%,–
CC(C)CC(NC(=O)C(COC(C)(C)C)NC(=O)C(Cc1ccc(O)cc1)NC(=O)C(CO)NC(=O)C(Cc1c[nH]c2ccccc12)NC(=O)C(Cc1cnc[nH]1)NC(=O)C1CCC(=O)N1)C(=O)NC(CCCN=C(N)N)C(=O)N1CCCC1C(=O)NNC(N)=O (stereo unspecified),-0.795%,–
CCOC(=O)C(CS)NCCN[C@@H](CS)C(=O)OCC (stereo partly specified),–,10.2 µM (active)
CC(C)CC1NC(=O)C(CCCN)NC(=O)C(C(C)C)NC(=O)C2CCCN2C(=O)C(Cc2ccccc2)NC(=O)C(CC(C)C)NC(=O)C(CCCN)NC(=O)C(C(C)C)NC(=O)C2CCCN2C(=O)C(Cc2ccccc2)NC1=O (stereo unspecified) (cyclo(FPV[Orn]LFPV[Orn]L); configuration not given here),–,0.642 µM (active)
CCC(C)C1NC(=O)C(CCNCS(=O)(=O)O)NC(=O)C(NC(=O)C(CCNCS(=O)(=O)O)NC(=O)C(NC(=O)C(CCNCS(=O)(=O)O)NC(=O)CCCCC(C)C)C(C)O)CCNC(=O)C(C(C)O)NC(=O)C(CCNCS(=O)(=O)O)NC(=O)C(CCNCS(=O)(=O)O)NC(=O)C(C(C)CC)NC1=O (stereo unspecified) ({Heptanoyl(6-Me)}-[ξDab(CH2SO3H)]T[ξDab(CH2SO3H)][Dab][ξDab(CH2SO3H)]II[ξDab(CH2SO3H)][ξDab(CH2SO3H)]T; lactam 4-C; configuration not given here),-25.1%,–
CC(N)C(=O)NCC(=O)NC1CSSCC(C(=O)O)NC(=O)C(CO)NC(=O)C(C(C)O)NC(=O)C(Cc2ccccc2)NC(=O)C(C(C)O)NC(=O)C(CCCCN)NC(=O)C(Cc2c[nH]c3ccccc23)NC(=O)C(Cc2ccccc2)NC(=O)C(Cc2ccccc2)NC(=O)C(CC(N)=O)NC(=O)C(CCCCN)NC1=O (stereo unspecified),0.0264%,–
CC(C)C[C@H](NC(=O)[C@@H](Cc1c[nH]c2ccccc12)NC(=O)[C@@H](Cc1ccc(O)cc1)NC(=O)[C@@H](CO)NC(=O)[C@@H](Cc1c[nH]c2ccccc12)NC(=O)C(Cc1cnc[nH]1)NC(=O)C1CCC(=O)N1)C(=O)N[C@@H](CCCN=C(N)N)C(=O)N1CCC[C@@H]1C(=O)NCC(N)=O (stereo partly specified),-3.11%,–
